# KLK7 zymogen act – activators of human kallikrein-7 zymogen; P49862; purified proKLK7, EDANS-DABCYL substrate fluorescence; 100% is mature enzyme control, 0% vehicle; activation, % at 7 µM; 370,000 tested, 0.9% active;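 active = activation above the mean of all tested compounds plus 3 SD, computed per campaign excluding outliers beyond control limits, cut at about 13% in these data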
# Target sequence (P49862 whole entry, looked up): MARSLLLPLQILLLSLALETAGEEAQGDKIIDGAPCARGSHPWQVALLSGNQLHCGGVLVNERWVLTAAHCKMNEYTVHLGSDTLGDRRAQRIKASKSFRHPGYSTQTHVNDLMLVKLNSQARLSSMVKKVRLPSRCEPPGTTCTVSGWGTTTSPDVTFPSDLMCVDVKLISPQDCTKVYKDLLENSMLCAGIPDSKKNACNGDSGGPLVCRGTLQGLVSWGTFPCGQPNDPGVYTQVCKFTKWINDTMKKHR
# Rin1-Abl PPI inh – inhibitors of human Rin1-Abl protein interaction; P00519+Q13671; TR-FRET Rin1/Abl binding, biochemical; inhibition, % at 7.35 µM; 360,000 tested, 0.4% active; in the data active = inhibition above about 5%, passing the limit was not always enough
# MBD2 inh – MBD2-methylated oligo binding inhibition; Q9UBB5; TR-FRET, MBD2 binding to methylated oligonucleotide; inhibition, % at 4.4 µM; 370,000 tested, 0.31% active; in the data active = inhibition above about 13%
# UHRF1 binding – blocks human UHRF1 binding to methylated DNA; UHRF1 binding to methylated oligo, TR-FRET; 370,000 tested, 0.75% active; inhibition, % at 4.4 µM; in the data active = inhibition above about 21%;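 note: UHRF1 SRA domain binding a hemimethylated CpG hairpin DNA probe; 0% = median of test compound wells and 100% = reference inhibitor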
# LEDGF integ inh – blocks HIV-1 LEDGF/p75-dependent DNA integration; TR-FRET IN-LEDGF/p75 DNA integration, Eu/Cy5; inhibition, % at 3.7 µM; 370,000 tested, 0.64% active;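 active = inhibition above the screen-wide mean plus 3 SD, cut at about 13% in these data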;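 note: signal is the Cy5 over europium emission ratio at 671 and 618 nm; 0% = plate median of compound wells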
# Neddylation inh – cullin neddylation inhibition. TR-FRET cullin neddylation, biochemical. 360,000 tested, 0.58% active. AID 651699. calls only at 25 µM; in the data active = inhibition above about 36%
# Rin1-Abl confirm – Rin1-Abl interaction inhibition confirmation. shares compounds with Rin1-Abl PPI inh. TR-FRET Rin1-Abl binding, purified proteins. inhibition, % at 7.35 µM. 1,300 tested, 49% active
# GFP quencher – quenches GFP fluorescence, counter-screen for Rin1-Abl inhibitors | shares compounds with Rin1-Abl PPI inh | inhibitors/quenchers counterscreen | inhibition, % at 6.75 µM | 1,300 tested, 8.5% active | AID 602125;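 note: ABL1-eGFP fusion protein alone without its partner RIN1-SBP; 0% = protein with vehicle and 100% = wells lacking protein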
# GFP quench dose – GFP fluorescence interference dose response. shares compounds with Rin1-Abl PPI inh. GFP fluorescence interference/quenching counterscreen. IC50, µM. 230 tested, under 10 active; call rule not given here;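 note: ABL1-eGFP fusion protein alone without its RIN1 binding partner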
# * = called active by the depositor; i = inactive; / = no result given; + = active, no number. The list is not random: actives were taken first. Their share in the collection is about 3.1%. Cut-off read from the data, not from the text of the source, unless noted: active = inhibition above about 6.5%; inactive = the rest.
SMILES,KLK7 zymogen act,Rin1-Abl PPI inh,MBD2 inh,UHRF1 binding,LEDGF integ inh,Neddylation inh,Rin1-Abl confirm,GFP quencher,others
O=C(c1cccs1)N1C[C@H](O)[C@@H](n2cc(-c3ccc(F)cc3)nn2)C[C@@H]1c1ccccc1,0,0,0,-2,-2,i,/,/,
COc1cc(/C=C2\CC/C(=C\c3cc(OC)c(O)c(OC)c3)C2=O)cc(OC)c1O,0,30*,1,-3,34*,i,34*,24*,
CNC(=O)c1oc(-c2ccc(Cl)cc2)nc1C,0,13*,2,0,-6,i,-3,0,
COc1cccc(NC(=S)N(CCCN2CCC(C)CC2)Cc2cccs2)c1,0,-1,0,1,2,i,/,/,
O=c1c(O[C@@H]2O[C@H](CO)C(O)C2O)c(-c2ccc(O)c(O)c2)oc2cc(O)cc(O)c12 (stereo partly drawn),/,7,/,/,/,i,/,/,
COC(=O)C[C@@H]1CC[C@@H]2[C@@H](COc3ccc(NC(=O)Nc4cccc(Cl)c4)cc3C(=O)N2C)O1,1,/,-6,0,-4,/,/,/,
COC(=O)[C@]12C[C@H](CC(=O)N3CCCCC3)C(=O)N(Cc3cccc4ccccc34)C1=C[C@H](COCc1ccccc1)O[C@@H]2C,0,/,-5,-5,1,/,/,/,
Cc1cc(Br)ccc1NC(=O)CSc1nnc(CN2CCOCC2)n1C,0,10*,1,0,2,i,6,1,
Cc1ccc2oc(-c3ccccc3C(=O)O)cc(=O)c2c1,1,-2,3,1,-2,i,/,/,
COC1=C[C@H](C(=O)N[C@H]2CCCC[C@@H]2NC(C)=O)[C@@]2(C)Cc3ccccc3[C@H]2CC1=O,0,/,4,1,3,/,/,/,
COCc1nnc(NC(=O)c2cc(OC)c(OC)cc2[N+](=O)[O-])s1,0,2,5,-2,-2,i,/,/,
O=c1c(CO)cc(CO)cc(CO)c1O,1,31*,-2,-1,-4,i,30*,13*,
CSc1ccc(NC(=O)N2CCC(C(=O)c3ccc(F)cc3)CC2)cc1,0,7.4*,4,2,0,i,-1,0,
CC(C)N(Cc1cn(Cc2ccccc2)nn1)S(=O)(=O)c1ccccc1Br,0,/,1,-1,1,/,/,/,
C[C@H]1[C@@H](NC(=O)c2ccc(C(F)(F)F)cc2)CC[C@@]23CCCN2C(=O)CCC[C@@H]13,/,/,-3,-1,0,/,/,/,
CCCCCn1c(=O)[nH]c2cc(C(=O)N3CCN(CC)CC3)ccc2c1=O,-4,-2,13,25*,3,i,/,/,
O=C(Nc1cccc(C(F)(F)F)c1)c1cccnc1NCCO,1,6.9*,1,-3,-1,i,1,0,
COc1ccc(-c2noc3c2-c2nc(-c4c(F)cccc4F)sc2CC3)cc1,0,1,1,8,-1,i,/,/,
CCCC(=O)NC(c1ccco1)c1cc([N+](=O)[O-])c2cccnc2c1O (stereo not drawn),0,9.3*,-4,-7,7,i,-3,5,
CCOC(=O)CCCCCC(=O)Nc1ccc2c(c1)CC(=O)N([C@H](C)CO)C[C@@H](C)[C@H](CN(C)Cc1ccc3c(c1)OCO3)O2,0,16*,0,2,-3,i,18*,-1,GFP quench dose=>68
C#CCOCCOCCOCCNc1nc(N2CCN(C(=O)CCCCCCCCCCNC(=O)Cn3cc(CCCCCN)nn3)CC2)nc(N2CCN(C(=O)CCCCCCCCCCNC(=O)Cn3cc(C[C@@H](C)O)nn3)CC2)n1,/,19*,/,/,/,i,12*,2,
CC1(c2nnc(-c3ccncc3)o2)CC(c2ccccc2)=NO1 (stereo not drawn),0,19*,-4,-3,2,i,24*,1,
CN(C)CCCNC(=O)c1ccc(-c2cc(O)c3ncccc3c2)cc1,1,25*,-6,-7,-8,i,31*,19*,
O=C(N/N=C/c1cn(Cc2cccc(F)c2)c2ccccc12)c1cc(O)cc(O)c1,-1,14*,27*,66*,39*,i,8.7*,10*,
CC(C)NC(=O)CC1C(=O)NCCN1CC(c1ccccc1)c1ccccc1 (stereo not drawn),0,8.7*,-4,2,-5,i,1,-1,
SMILES,KLK7 zymogen act,Rin1-Abl PPI inh,MBD2 inh,UHRF1 binding,LEDGF integ inh,Neddylation inh,Rin1-Abl confirm,GFP quencher,others
Cc1sc2nc3n(c(=O)c2c1C)CCCS3,0,0,-9,0,0,i,/,/,
CSc1ccc(-c2ccco2)nn1,0,-4,-8,-5,0,i,/,/,
c1cncc(-c2ccc3ncnc(NCc4cccs4)c3c2)c1,0,-2,-5,-1,-3,i,/,/,
COc1ccc2[nH]c(=O)c(CN(Cc3ccccc3)Cc3nnnn3CC3CCCO3)cc2c1 (stereo not drawn),-1,1,1,-3,1,i,/,/,
Cc1nc2ccccc2n1S(=O)(=O)c1cc(C(=O)O)ccc1Cl,0,8.3*,4,0,0,i,-3,0,
CCCCNC(=O)Cn1c(=O)c2c(ncn2CCC(C)C)n(Cc2ccccc2)c1=O,0,20*,7,0,4,i,-1,0,
C[C@H](CO)N1C[C@H](C)[C@@H](CN(C)S(=O)(=O)c2ccc(F)cc2)Oc2ccc(NC(=O)C3CC3)cc2C1=O,0,14*,2,1,3,i,14*,1,
COc1cccc(CN(C)C(=O)c2cc(S(=O)(=O)N3CCCC3)ccc2C)c1OC,0,8.9*,0,-1,-10,i,4,-1,
O=[N+]([O-])c1ccccc1CN1CCN(S(=O)(=O)Cc2ccccc2)CC1,0,2,4,1,-2,i,/,/,
CC(=O)OCCN(CCCn1c(-c2ccncc2)nc2ccccc21)c1nc(CN2CCCCC2)cs1,0,8.4*,-1,2,-1,i,2,0,
CCC(=O)NC(c1ccco1)c1cc(Br)c2cccnc2c1O (stereo not drawn),0,7.9*,-3,-11,-9,i,8.1*,4,
COc1ccc(-n2c(C)c3c(OC)cccc(=O)c3c2C)cc1,-1,0,-3,-4,-2,i,/,/,
Oc1ccc(N=Nc2ccc3c(c2)OCCO3)c2cccnc12,-1,11*,-4,-5,3,i,8.4*,8.1*,
CS(=O)(=O)N(CC(=O)Nc1ccc(S(=O)(=O)N2CCOCC2)cc1)c1ccccc1Br,0,9.4*,5,-2,3,i,-3,2,
O=C(CCc1ccccc1)N[C@H]1[C@H](OCc2ccccc2)CCC[C@@]12C(=O)N(Cc1ccccc1)c1ccc(-c3cnccn3)cc12,-13,/,2,1,-1,/,/,/,
N#C/C(=C\c1ccc(O)cc1)C(=O)NCc1ccccc1,0,-1,-5,0,1,i,/,/,
